# Results from PubChem BioAssay (EPA / NIEHS).
# Calls of active or inactive are those of the source. Rule for the calls: active = hit-call score of the fitted dose curve at least 0.9, where 1 is the maximum; inactive = score below 0.9.
# Read-out: Vascular cell adhesion molecule 1 (VCAM1), VCAM1 (gene 7412)
# Experiment: BSK_4H_VCAM1: BioMAP Diversity Plus: 4H Assay for Vascular cell adhesion molecule 1 (VCAM1) Biomarker Activity (AID 2283033);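 for outcome: cell-surface VCAM-1 protein measured by ELISA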
# Details: primary human endothelial cells (HUVEC); actives raise or lower the signal
# Procedure, shortened: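 Endpoint derived from bidirectional fitting against DMSO controls of VCAM-1 ELISA signal in umbilical vein endothelial cells sampled at 24 h following treatment.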
SMILES,outcome,AC50
Nc1ccc(N)c([N+](=O)[O-])c1,inactive,
C=C(C)C(=O)OCCC(F)(F)C(F)(F)C(F)(F)C(F)(F)C(F)(F)C(F)(F)C(F)(F)C(F)(F)F,inactive,
O=S1(=O)CC(Cl)(Cl)C(Cl)(Cl)C1,,582 nM (active)
C=C(F)C(=O)OC(C(F)(F)F)C(F)(F)F,inactive,
CC(C)CCCC(C)(C)O,inactive,
CC(C)Cc1ccc(C(C)C(=O)O)cc1 (configuration not stated),inactive,
O=C(O)C(F)(F)OC(F)(F)C(F)(F)OC(F)(F)C(F)(F)C(F)(F)C(F)(F)F,inactive,
CCCCOCCOCCO,inactive,

# Read-out: Monokine induced gamma interferon (MIG), CXCL9 (gene 4283)
# Experiment: BSK_BE3C_MIG: BioMAP Diversity Plus: BE3C Assay for Monokine induced gamma interferon (MIG) Biomarker Activity (AID 2283035);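 for outcome: MIG protein measured by ELISA in BE3C cultures after 24 h of dosing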
# Details: primary human bronchial epithelial cells; actives raise or lower the signal
# Procedure, shortened: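 ELISA read-out of MIG in human lung bronchial epithelial primary cultures, 24 h post-dosing. Bidirectional curve fit vs DMSO baseline.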
SMILES,outcome,AC50
Nc1ccc(N)c([N+](=O)[O-])c1,inactive,
C=C(C)C(=O)OCCC(F)(F)C(F)(F)C(F)(F)C(F)(F)C(F)(F)C(F)(F)C(F)(F)C(F)(F)F,inactive,
O=S1(=O)CC(Cl)(Cl)C(Cl)(Cl)C1,,2040 nM (active)
C=C(F)C(=O)OC(C(F)(F)F)C(F)(F)F,inactive,
CC(C)CCCC(C)(C)O,inactive,
CC(C)Cc1ccc(C(C)C(=O)O)cc1 (configuration not stated),inactive,
O=C(O)C(F)(F)OC(F)(F)C(F)(F)OC(F)(F)C(F)(F)C(F)(F)C(F)(F)F,inactive,
CCCCOCCOCCO,inactive,

# Read-out: Transforming growth factor beta 1 (TGFb1), TGFB1 (gene 7040)
# Experiment: BSK_BE3C_TGFb1: BioMAP Diversity Plus: BE3C Assay for Transforming growth factor beta 1 (TGFb1) Biomarker Activity (AID 2283036;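 for outcome: TGF-b1 protein level measured by ELISA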)
# Details: primary human bronchial epithelial cells; actives raise or lower the signal
# Procedure, shortened: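 In this human primary bronchial epithelial system, an ELISA quantified TGF-b1 one day after dosing. Endpoint changes in either direction were fitted relative to DMSO.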
SMILES,outcome,AC50
Nc1ccc(N)c([N+](=O)[O-])c1,inactive,
O=S1(=O)CC(Cl)(Cl)C(Cl)(Cl)C1,,582 nM (active)
CC(C)Cc1ccc(C(C)C(=O)O)cc1 (configuration not stated),inactive,
CCCCOCCOCCO,inactive,

# Read-out: Plasminogen activator inhibitor-1 (PAI1), SERPINE1 (gene 5054)
# Experiment: BSK_BE3C_PAI1: BioMAP Diversity Plus: BE3C Assay for Plasminogen activator inhibitor-1 (PAI1) Biomarker Activity (AID 2283037)
# Details: primary human bronchial epithelial cells; actives raise or lower the signal
# Procedure, shortened: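 PAI-1 biomarker levels in treated human bronchial epithelial cells are determined by ELISA at 24 h. Both increases and decreases relative to DMSO are fitted.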
SMILES,outcome,AC50
Nc1ccc(N)c([N+](=O)[O-])c1,inactive,
C=C(C)C(=O)OCCC(F)(F)C(F)(F)C(F)(F)C(F)(F)C(F)(F)C(F)(F)C(F)(F)C(F)(F)F,inactive,
O=S1(=O)CC(Cl)(Cl)C(Cl)(Cl)C1,,1610 nM (active)
C=C(F)C(=O)OC(C(F)(F)F)C(F)(F)F,inactive,
CC(C)CCCC(C)(C)O,inactive,
CC(C)Cc1ccc(C(C)C(=O)O)cc1 (configuration not stated),inactive,
O=C(O)C(F)(F)OC(F)(F)C(F)(F)OC(F)(F)C(F)(F)C(F)(F)C(F)(F)F,inactive,
CCCCOCCOCCO,inactive,

# Read-out: urokinase plasminogen activator (uPA), PLAU (gene 5328)
# Experiment: BSK_BE3C_uPA: BioMAP Diversity Plus: BE3C Assay for urokinase plasminogen activator (uPA) Biomarker Activity (AID 2283038);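 for outcome: uPA protein level quantified by ELISA in cell cultures; uPA read one day after compound addition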
# Details: primary human bronchial epithelial cells; actives raise or lower the signal
# Procedure, shortened: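 ELISA for uPA on human primary bronchial epithelial cultures 24 h post-treatment, gain or loss against DMSO. Parallel SRB staining (0.1% after 10% TCA fixation, 560 nm) assessed overt cytotoxicity.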
SMILES,outcome,AC50
Nc1ccc(N)c([N+](=O)[O-])c1,inactive,
C=C(C)C(=O)OCCC(F)(F)C(F)(F)C(F)(F)C(F)(F)C(F)(F)C(F)(F)C(F)(F)C(F)(F)F,inactive,
O=S1(=O)CC(Cl)(Cl)C(Cl)(Cl)C1,,1080 nM (active)
C=C(F)C(=O)OC(C(F)(F)F)C(F)(F)F,inactive,
CC(C)CCCC(C)(C)O,inactive,
CC(C)Cc1ccc(C(C)C(=O)O)cc1 (configuration not stated),inactive,
O=C(O)C(F)(F)OC(F)(F)C(F)(F)OC(F)(F)C(F)(F)C(F)(F)C(F)(F)F,inactive,
CCCCOCCOCCO,inactive,

# Read-out: Urokinase-type plasminogen activator receptor (uPAR), PLAUR (gene 5329)
# Experiment: BSK_BE3C_uPAR: BioMAP Diversity Plus: BE3C Assay for Urokinase-type plasminogen activator receptor (uPAR) Biomarker Activity (AID 2283039);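 for outcome: uPAR protein level measured by ELISA on the cells; cells exposed to compound for one day before measurement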
# Details: primary human bronchial epithelial cells; actives raise or lower the signal
# Procedure, shortened: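 A uPAR ELISA serves as the readout, taken 24 h after treating primary human bronchial epithelial cells. Responses in either direction are fitted against DMSO, which defines baseline activity.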
SMILES,outcome,AC50
Nc1ccc(N)c([N+](=O)[O-])c1,inactive,
C=C(C)C(=O)OCCC(F)(F)C(F)(F)C(F)(F)C(F)(F)C(F)(F)C(F)(F)C(F)(F)C(F)(F)F,inactive,
O=S1(=O)CC(Cl)(Cl)C(Cl)(Cl)C1,,1660 nM (active)
C=C(F)C(=O)OC(C(F)(F)F)C(F)(F)F,inactive,
CC(C)CCCC(C)(C)O,inactive,
CC(C)Cc1ccc(C(C)C(=O)O)cc1 (configuration not stated),inactive,
O=C(O)C(F)(F)OC(F)(F)C(F)(F)OC(F)(F)C(F)(F)C(F)(F)C(F)(F)F,inactive,
CCCCOCCOCCO,inactive,

# Read-out: Interleukin-6 (IL6), IL6 (gene 3569)
# Experiment: BSK_CASM3C_IL6: BioMAP Diversity Plus: CASM3C Assay for Interleukin-6 (IL6) Biomarker Activity for (AID 2283040)
# Details: primary human coronary artery smooth muscle cells; actives raise or lower the signal
SMILES,outcome,AC50
Nc1ccc(N)c([N+](=O)[O-])c1,inactive,
C=C(C)C(=O)OCCC(F)(F)C(F)(F)C(F)(F)C(F)(F)C(F)(F)C(F)(F)C(F)(F)C(F)(F)F,inactive,
O=S1(=O)CC(Cl)(Cl)C(Cl)(Cl)C1,,1440 nM (active)
C=C(F)C(=O)OC(C(F)(F)F)C(F)(F)F,inactive,
CC(C)CCCC(C)(C)O,inactive,
CC(C)Cc1ccc(C(C)C(=O)O)cc1 (configuration not stated),,5550 nM (active)
O=C(O)C(F)(F)OC(F)(F)C(F)(F)OC(F)(F)C(F)(F)C(F)(F)C(F)(F)F,inactive,
CCCCOCCOCCO,inactive,
